Experimental data as given in PubChem BioAssay (NCATS).
Values joined by “and” are separate entries in the source; they are usually repeats but may differ in a detail not shown here. Identical values can stand only once. Results filed as inconclusive are left out. A call without a number means that no potency is given here. Active and inactive are the calls of the source. Calls come from the whole dose curve; as a rule, active = well fitted curve in the direction sought with a large enough effect; inconclusive = small, poorly fitted or top-dose-only effect, or another doubt; inactive = no such curve, though single readings can be large or run the other way.
Potency is the fitted concentration of half-maximal effect.

Assay: qHTS for differential inhibitors of proliferation of Plasmodium falciparum line GB4 (AID 1816);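 note: parasite growth measured after 72 h incubation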
Settings: Potency: Plasmodium falciparum GB4 proliferation inhibition; series mostly up to 28.7 µM
With CO[C@@]1(NC(=O)CSCC#N)C(=O)N2C(C(=O)O)=C(CSc3nnnn3C)CS[C@@H]21 the Potency was “inactive”. In the case of NC(=O)N1c2ccccc2C=Cc2ccccc21, the Potency is reported as “inactive”. In the case of c1cc(CN2CCCCC2)cc(OCCCNc2nc3ccccc3s2)c1, the Potency is reported as 6.31 µM (active). For Cc1nc2sccn2c(=O)c1CCN1CCC(=C(c2ccc(F)cc2)c2ccc(F)cc2)CC1, the Potency was 10 µM (active). In the case of CNC1(C)C2CCC(C2)C1(C)C (stereo unspecified), the Potency is reported as 12.6 µM (active). In the case of COc1cc(C(=O)OCCCN2CCCN(CCCOC(=O)c3cc(OC)c(OC)c(OC)c3)CC2)cc(OC)c1OC, the Potency is reported as 6.31 µM (active). For Cc1nc2ccccn2c(=O)c1CCN1CCC(C(=O)c2ccc(F)cc2)CC1, the Potency was 11.2 µM (active). For OC(CCN1CCCCC1)(c1ccccc1)C1CCCCC1 (stereo unspecified), the Potency was 10 µM (active). For CCN(CC)CCNC(=O)c1ccc(NC(C)=O)cc1, the Potency was “inactive”. For CCOC(=O)C1=C(C)NC(C)=C(C(=O)OC)C1c1cccc([N+](=O)[O-])c1 (stereo unspecified), the Potency was 12.6 µM (active). In the case of O=c1[nH]c(=O)n([C@H]2C[C@H](O)[C@@H](CO)O2)cc1Br, the Potency is reported as “inactive”. For CCN1CCc2nc(N)oc2CC1, the Potency was “inactive”. With CC(=O)OC(C)C[N+](C)(C)C (stereo unspecified) the Potency was “inactive”. For COCCOC(=O)C1=C(C)NC(C)=C(C(=O)OC(C)C)C1c1cccc([N+](=O)[O-])c1 (stereo unspecified), the Potency was 10 µM (active). For FC(F)(F)c1ccccc1-n1ccnc1, the Potency was “inactive”. In the case of C[N+](C)(C)CCOC(N)=O, the Potency is reported as “inactive”. In the case of Fc1ccc(C(c2ccc(F)cc2)N2CCN(C/C=C/c3ccccc3)CC2)cc1, the Potency is reported as 4.47 µM (active). In the case of COc1ccc(CN(CCN(C)C)c2ccccn2)cc1, the Potency is reported as 8.91 µM (active). In the case of NC/C=C/C(=O)O, the Potency is reported as “inactive”. In the case of CC(C)COCC(CN(Cc1ccccc1)c1ccccc1)N1CCCC1 (stereo unspecified), the Potency is reported as “inactive”. For OCCN1CCN(CCCN2c3ccccc3C=Cc3ccccc32)CC1, the Potency was 5.01 µM (active) and 4.47 µM (active). For CCCN(CCC)C(=O)C(CCC(=O)O)NC(=O)c1ccccc1 (stereo unspecified), the Potency was “inactive”. With CCN1CCC[C@H]1CNC(=O)c1c(O)c(Cl)cc(Cl)c1OC the Potency was “inactive”. For CC(C(=O)O)c1ccc(CC2CCCC2=O)cc1 (stereo unspecified), the Potency was “inactive”. With O=C1NCN(c2ccccc2)C12CCN(CCCC(c1ccc(F)cc1)c1ccc(F)cc1)CC2 the Potency was 8.91 µM (active).

Assay: qHTS for differential inhibitors of proliferation of Plasmodium falciparum line 3D7 (AID 1876)
Settings: P. falciparum 3D7 proliferation inhibition; series mostly up to 28.7 µM
In the case of CO[C@@]1(NC(=O)CSCC#N)C(=O)N2C(C(=O)O)=C(CSc3nnnn3C)CS[C@@H]21, the Potency is reported as “inactive”. With CC(=O)Oc1cc(C(C)C)c(OCCN(C)C)cc1C the Potency was “inactive”. For NC(=O)N1c2ccccc2C=Cc2ccccc21, the Potency was “inactive”. With c1cc(CN2CCCCC2)cc(OCCCNc2nc3ccccc3s2)c1 the Potency was 2.51 µM (active). With Cc1nc2sccn2c(=O)c1CCN1CCC(=C(c2ccc(F)cc2)c2ccc(F)cc2)CC1 the Potency was 11.2 µM (active). In the case of CNC1(C)C2CCC(C2)C1(C)C (stereo unspecified), the Potency is reported as “inactive”. In the case of COc1cc(C(=O)OCCCN2CCCN(CCCOC(=O)c3cc(OC)c(OC)c(OC)c3)CC2)cc(OC)c1OC, the Potency is reported as 3.16 µM (active). For Cc1nc2ccccn2c(=O)c1CCN1CCC(C(=O)c2ccc(F)cc2)CC1, the Potency was 10 µM (active). In the case of OC(CCN1CCCCC1)(c1ccccc1)C1CCCCC1 (stereo unspecified), the Potency is reported as 10 µM (active). For CCN(CC)CCNC(=O)c1ccc(NC(C)=O)cc1, the Potency was “inactive”. For CCOC(=O)C1=C(C)NC(C)=C(C(=O)OC)C1c1cccc([N+](=O)[O-])c1 (stereo unspecified), the Potency was 8.91 µM (active). In the case of O=c1[nH]c(=O)n([C@H]2C[C@H](O)[C@@H](CO)O2)cc1Br, the Potency is reported as “inactive”. In the case of c1ccc2c(c1)CCCC2C1=NCCN1 (stereo unspecified), the Potency is reported as “inactive”. For CCN1CCc2nc(N)oc2CC1, the Potency was “inactive”. With CC(=O)OC(C)C[N+](C)(C)C (stereo unspecified) the Potency was “inactive”. For COCCOC(=O)C1=C(C)NC(C)=C(C(=O)OC(C)C)C1c1cccc([N+](=O)[O-])c1 (stereo unspecified), the Potency was 7.94 µM (active). In the case of FC(F)(F)c1ccccc1-n1ccnc1, the Potency is reported as “inactive”. For C[N+](C)(C)CCOC(N)=O, the Potency was “inactive”. In the case of Fc1ccc(C(c2ccc(F)cc2)N2CCN(C/C=C/c3ccccc3)CC2)cc1, the Potency is reported as 12.6 µM (active). For COc1ccc(CN(CCN(C)C)c2ccccn2)cc1, the Potency was “inactive”. In the case of NC/C=C/C(=O)O, the Potency is reported as “inactive”. For CC(C)COCC(CN(Cc1ccccc1)c1ccccc1)N1CCCC1 (stereo unspecified), the Potency was “inactive”. With COCCc1ccc(OCC(O)CNC(C)C)cc1 (stereo unspecified) the Potency was “inactive”. In the case of OCCN1CCN(CCCN2c3ccccc3C=Cc3ccccc32)CC1, the Potency is reported as 11.2 µM (active) and 8.91 µM (active). With CCCN(CCC)C(=O)C(CCC(=O)O)NC(=O)c1ccccc1 (stereo unspecified) the Potency was “inactive”. For CCN1CCC[C@H]1CNC(=O)c1c(O)c(Cl)cc(Cl)c1OC, the Potency was “inactive”. With CC(C(=O)O)c1ccc(CC2CCCC2=O)cc1 (stereo unspecified) the Potency was “inactive”. With O=C1NCN(c2ccccc2)C12CCN(CCCC(c1ccc(F)cc1)c1ccc(F)cc1)CC2 the Potency was 2 µM (active).

Assay: qHTS for differential inhibitors of proliferation of Plasmodium falciparum line D10 (AID 1877);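 note: parasites grown with compound for 72 h before DNA staining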
Settings: series mostly up to 28.7 µM
In the case of CO[C@@]1(NC(=O)CSCC#N)C(=O)N2C(C(=O)O)=C(CSc3nnnn3C)CS[C@@H]21, the Potency is reported as “inactive”. For CC(=O)Oc1cc(C(C)C)c(OCCN(C)C)cc1C, the Potency was “inactive”. For NC(=O)N1c2ccccc2C=Cc2ccccc21, the Potency was “inactive”. For Nc1c2c(nc3ccccc13)CCCC2O (stereo unspecified), the Potency was “inactive”. With c1cc(CN2CCCCC2)cc(OCCCNc2nc3ccccc3s2)c1 the Potency was 8.91 µM (active). In the case of Cc1nc2sccn2c(=O)c1CCN1CCC(=C(c2ccc(F)cc2)c2ccc(F)cc2)CC1, the Potency is reported as 10 µM (active). For CNC1(C)C2CCC(C2)C1(C)C (stereo unspecified), the Potency was “inactive”. For COc1cc(C(=O)OCCCN2CCCN(CCCOC(=O)c3cc(OC)c(OC)c(OC)c3)CC2)cc(OC)c1OC, the Potency was 10 µM (active). With OC(CCN1CCCCC1)(c1ccccc1)C1CCCCC1 (stereo unspecified) the Potency was 12.6 µM (active). With CCN(CC)CCNC(=O)c1ccc(NC(C)=O)cc1 the Potency was “inactive”. With CCOC(=O)C1=C(C)NC(C)=C(C(=O)OC)C1c1cccc([N+](=O)[O-])c1 (stereo unspecified) the Potency was 12.6 µM (active). In the case of O=c1[nH]c(=O)n([C@H]2C[C@H](O)[C@@H](CO)O2)cc1Br, the Potency is reported as “inactive”. For c1ccc2c(c1)CCCC2C1=NCCN1 (stereo unspecified), the Potency was “inactive”. In the case of CCN1CCc2nc(N)oc2CC1, the Potency is reported as “inactive”. For CC(=O)OC(C)C[N+](C)(C)C (stereo unspecified), the Potency was “inactive”. In the case of COCCOC(=O)C1=C(C)NC(C)=C(C(=O)OC(C)C)C1c1cccc([N+](=O)[O-])c1 (stereo unspecified), the Potency is reported as 12.6 µM (active). In the case of FC(F)(F)c1ccccc1-n1ccnc1, the Potency is reported as “inactive”. For C[N+](C)(C)CCOC(N)=O, the Potency was “inactive”. In the case of Fc1ccc(C(c2ccc(F)cc2)N2CCN(C/C=C/c3ccccc3)CC2)cc1, the Potency is reported as 11.2 µM (active). With COc1ccc(CN(CCN(C)C)c2ccccn2)cc1 the Potency was “inactive”. With NC/C=C/C(=O)O the Potency was “inactive”. For CC(C)COCC(CN(Cc1ccccc1)c1ccccc1)N1CCCC1 (stereo unspecified), the Potency was “inactive”. In the case of COCCc1ccc(OCC(O)CNC(C)C)cc1 (stereo unspecified), the Potency is reported as “inactive”. With OCCN1CCN(CCCN2c3ccccc3C=Cc3ccccc32)CC1 the Potency was 10 µM (active). In the case of CCCN(CCC)C(=O)C(CCC(=O)O)NC(=O)c1ccccc1 (stereo unspecified), the Potency is reported as “inactive”. In the case of CCN1CCC[C@H]1CNC(=O)c1c(O)c(Cl)cc(Cl)c1OC, the Potency is reported as “inactive”. In the case of CC(C(=O)O)c1ccc(CC2CCCC2=O)cc1 (stereo unspecified), the Potency is reported as “inactive”. With O=C1NCN(c2ccccc2)C12CCN(CCCC(c1ccc(F)cc1)c1ccc(F)cc1)CC2 the Potency was 10 µM (active).
